Assay [1] can be described thus: E. coli DRC41 culture turbidity changes, primary screen, E. coli filamentation inducer project, strain DRC41, OD650, 48 h (AID 1152).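 Further: E. coli MC1000 strain DRC41 lacking acrAB efflux pump and sulA.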 Conditions: E. coli DRC41 (acrAB sulA), higher = more signal, called active from +8 up or from −8 down.
Assay [2] in a line: small-molecule binders of probe aLefty1, primary screen, biochemical, small-molecule microarray, 635/667 nm fluorescence (AID 1153).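 Further: score merges spot fluorescence with signal-to-noise ratio from the scanned slide images.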 Conditions: higher = more signal.
A short description of assay [3]: PSAC antagonists in infected red cells, primary screen, cell-based, P. falciparum Indochina, OD700, 1 h (AID 1154). Conditions: P. falciparum Indochina infected RBC osmotic lysis, higher = more signal, called active from +8 up or from −8 down.
The nature of assay [4]: PSAC antagonists in infected red cells, primary screen, cell-based, P. falciparum Indochina, OD700, 2 h (AID 1155).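 Further: lysis reports solute entry through the parasite surface anion channel PSAC; channel blockers reduce lysis of infected cells.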 Conditions: P. falciparum Indochina infected erythrocytes, osmotic lysis OD700; higher = more signal, called active from +8 up or from −8 down.
Assay [5] is described as follows: osmotic lysis modulators in infected erythrocytes, primary screen, PSAC antagonist project, cell-based, P. falciparum Indochina, OD700, 3 h (AID 1156). Conditions: higher = more signal, called active from +8 up or from −8 down.
Assay [6] can be described thus: PSAC antagonists in infected red cells, primary screen, cell-based, P. falciparum Indochina, OD700, 18 h (AID 1157). Conditions: P. falciparum Indochina infected erythrocytes, osmotic lysis OD700, 18 h; higher = more signal, called active from +8 up or from −8 down.
A short description of assay [7]: modulators of S6 phosphorylation in cells, primary screen, cell-based, A549, cytoblot, luminescence, serum-stimulated (AID 1158).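 Further: serum-stimulated A549 lung adenocarcinoma cells; signal is phosphorylated S6 detected by cytoblot immunostaining with HRP secondary.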 Conditions: A549 phospho-S6 cytoblot, 5 h, higher = more signal.
Assay [8] has as its target NADPH oxidase 2 (Homo sapiens) (UniProt P04839). The assay is described as follows: NOX2-dependent H2O2 signal modulators, primary screen, NOX inhibitor project, cell-based, HEK293-NOX2, PMA-stimulated, Amplex Red fluorescence (AID 1159). Further: test concentration not given here. Conditions: 45 min, higher = more signal, called active from +8 up or from −8 down.
For assay [9], the target named is NADPH oxidase 4 (Homo sapiens) (UniProt Q9NPH5). Kind of assay: NOX4-dependent H2O2 signal modulators, primary screen, NOX inhibitor project, cell-based, HEK293-NOX4, tetracycline-induced, Amplex Red fluorescence (AID 1160). Conditions: 45 min, higher = more signal, called active from +8 up or from −8 down.
NADPH oxidase 4 (Homo sapiens), sequence (Q9NPH5 whole entry, looked up): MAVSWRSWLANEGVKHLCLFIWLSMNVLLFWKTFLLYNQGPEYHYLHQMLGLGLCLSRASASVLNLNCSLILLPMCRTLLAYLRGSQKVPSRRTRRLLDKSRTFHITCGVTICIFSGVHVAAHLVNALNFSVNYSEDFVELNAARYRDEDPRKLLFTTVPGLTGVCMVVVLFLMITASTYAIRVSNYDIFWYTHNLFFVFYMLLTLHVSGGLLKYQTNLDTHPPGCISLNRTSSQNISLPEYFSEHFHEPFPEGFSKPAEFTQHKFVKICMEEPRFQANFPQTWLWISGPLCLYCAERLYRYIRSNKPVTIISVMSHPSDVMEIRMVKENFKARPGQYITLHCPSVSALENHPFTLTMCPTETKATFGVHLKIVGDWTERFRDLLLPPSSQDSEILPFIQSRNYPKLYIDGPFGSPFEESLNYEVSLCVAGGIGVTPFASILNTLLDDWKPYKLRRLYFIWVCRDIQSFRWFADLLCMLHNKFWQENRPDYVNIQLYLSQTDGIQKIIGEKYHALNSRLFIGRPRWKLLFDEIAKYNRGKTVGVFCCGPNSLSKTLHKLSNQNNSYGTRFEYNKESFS
Assay [10] concerns the target NADPH oxidase 5 (Homo sapiens) (UniProt Q96PH1). The assay is described as follows: NOX5-dependent H2O2 signal modulators, primary screen, NOX inhibitor project, cell-based, HEK293-NOX5, Amplex Red fluorescence (AID 1161). Conditions: HEK293-NOX5, ionomycin, 45 min, higher = more signal.

Active and inactive are the calls of the source.

NADPH oxidase 2 (Homo sapiens), sequence (P04839 whole entry, looked up): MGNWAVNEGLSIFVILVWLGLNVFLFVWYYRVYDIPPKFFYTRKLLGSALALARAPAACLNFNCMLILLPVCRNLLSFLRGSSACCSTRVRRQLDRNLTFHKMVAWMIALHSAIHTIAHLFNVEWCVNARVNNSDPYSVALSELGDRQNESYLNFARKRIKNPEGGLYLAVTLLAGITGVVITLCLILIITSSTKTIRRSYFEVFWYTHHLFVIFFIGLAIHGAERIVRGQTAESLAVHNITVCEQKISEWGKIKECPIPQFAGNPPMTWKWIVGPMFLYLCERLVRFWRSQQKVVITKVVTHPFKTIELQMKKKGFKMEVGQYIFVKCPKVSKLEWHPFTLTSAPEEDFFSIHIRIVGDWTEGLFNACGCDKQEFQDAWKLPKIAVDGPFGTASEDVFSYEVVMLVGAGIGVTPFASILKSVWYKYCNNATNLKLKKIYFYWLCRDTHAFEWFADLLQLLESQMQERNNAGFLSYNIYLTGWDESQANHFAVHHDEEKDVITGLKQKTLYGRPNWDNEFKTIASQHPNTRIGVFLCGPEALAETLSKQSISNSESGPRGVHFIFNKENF
NADPH oxidase 5 (Homo sapiens), sequence (Q96PH1 whole entry, looked up): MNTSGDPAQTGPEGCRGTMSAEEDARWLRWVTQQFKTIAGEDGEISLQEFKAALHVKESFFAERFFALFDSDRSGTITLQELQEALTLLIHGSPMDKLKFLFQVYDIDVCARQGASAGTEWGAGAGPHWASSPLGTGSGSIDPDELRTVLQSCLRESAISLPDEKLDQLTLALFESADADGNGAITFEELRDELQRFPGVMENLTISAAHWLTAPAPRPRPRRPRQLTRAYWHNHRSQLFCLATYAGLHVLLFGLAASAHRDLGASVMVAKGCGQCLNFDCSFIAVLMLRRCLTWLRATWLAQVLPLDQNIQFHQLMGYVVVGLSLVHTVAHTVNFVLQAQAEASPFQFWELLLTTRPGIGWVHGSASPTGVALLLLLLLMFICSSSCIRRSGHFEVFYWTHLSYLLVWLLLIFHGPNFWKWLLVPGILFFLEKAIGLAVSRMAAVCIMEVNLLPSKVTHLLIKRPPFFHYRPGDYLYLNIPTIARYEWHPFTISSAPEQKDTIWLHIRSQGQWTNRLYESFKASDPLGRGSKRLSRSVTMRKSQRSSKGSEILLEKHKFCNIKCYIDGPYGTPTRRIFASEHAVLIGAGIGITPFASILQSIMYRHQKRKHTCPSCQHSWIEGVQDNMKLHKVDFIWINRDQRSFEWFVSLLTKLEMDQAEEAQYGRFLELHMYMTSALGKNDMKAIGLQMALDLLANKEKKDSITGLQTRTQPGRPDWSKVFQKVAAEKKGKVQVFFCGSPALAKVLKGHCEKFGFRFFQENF

As to `COC(=O)[C@@]1(Cc2ccccc2)[C@H]2c3cc(C(=O)N4CCCC4)n(Cc4cc(F)cc5c4OCOC5)c3C[C@H]2CN1C(=O)c1ccccc1`, the z-score in assay [1] was -1.14 (inactive); in assay [3], 2.98 (inactive); in [4], 0.589 (inactive); in assay [5] it was 0.804 (inactive); in assay [6] it was 0.715 (inactive); in assay [7], -0.163. For the same compound, the z-score in [8] is 0.768 (inactive); in assay [9], 0.0378 (inactive); in assay [10], -0.652. The compound also returned a composite z-score in assay [2] of 0.0752.
As to `O=C(CS)NCCCCCCNC(=O)[C@H]1C[C@H]2C(=O)N[C@@H](Cc3ccccc3)C(=O)N2[C@H]1c1cccc(OCCO)c1`, the z-score was -0.405 (inactive) in assay [1]; 6 (inactive) in assay [3]; 0.988 (inactive) in [4]; -0.228 (inactive) in assay [5]; 0.351 (inactive) in assay [6]; 0.882 in assay [7]. Moreover, the z-score was 1.76 (inactive) in [8], 0.441 (inactive) in assay [9] and -0.135 in assay [10]. Moreover, in assay [2], the composite z-score stood at 0.269.
As for `C=CC[C@@]12N=C(c3ccc(OCCCO)cc3)O[C@@H]1c1ccccc1N(CCS(=O)(=O)c1ccccc1)C2=O`, the z-score is -0.309 (inactive) in assay [1]; 33.3 (active) in [3]; 28.5 (active) in assay [4]; 3.7 (inactive) in assay [5]; 8.56 (active) in assay [6]; 0.766 in [7]. In addition, the z-score is -1.55 (inactive) in assay [8], 0.599 (inactive) in assay [9] and -1.91 in assay [10]. This compound registered a composite z-score in assay [2] of 0.199.
With `CC(CO)N1C(=O)[C@@H]2C3C(=O)OCCC/C=C\[C@H]3OC23C=CCN(Cn2nnc4ccccc42)C(=O)[C@@H]13` (stereo not given in full), the z-score was 0.822 (inactive) in assay [1]; 1.03 (inactive) in assay [3]; 0.132 (inactive) in assay [4]; 2.14 (inactive) in assay [5]; 0.502 (inactive) in assay [6]; 0.282 in assay [7]. Besides, the z-score in assay [8] is 1.32 (inactive); in assay [9], 0.193 (inactive); in [10], 2.03. The composite z-score in assay [2] was -0.0035.
Consider `COCCOC(=O)N1C(=O)[C@@]2(c3cc(C#CC4(O)CCCCCC4)ccc31)[C@H](C(N)=O)[C@H]1C(=O)O[C@H](c3ccccc3)[C@H](c3ccccc3)N1[C@@H]2c1ccc(O)cc1`, for which the z-score was -0.342 (inactive) in assay [1]; 1.7 (inactive) in assay [3]; -0.269 (inactive) in [4]; 2.21 (inactive) in [5]; -0.125 (inactive) in assay [6]; -0.0551 in assay [7]. In addition, the z-score in assay [8] is 0.649 (inactive); in assay [9], 0.547 (inactive); in [10], 0.85. The composite z-score in assay [2] was -0.0186.
`[N-]=[N+]=NCc1ccccc1C[C@@]1(C(N)=O)N=C(c2ccc(OCCCO)cc2)O[C@@H]1c1ccccc1CN=[N+]=[N-]`: the z-score in assay [1] is 0.315 (inactive); in assay [3], 26.2 (active); in assay [4], 10.1 (active); in [5] it was 1.31 (inactive); in [6], 1.38 (inactive); in assay [7], -0.107. Besides, the figures for the z-score in assay [8], in assay [9] and in assay [10] were 0.415 (inactive), 0.14 (inactive) and -1.66, respectively. Besides, the composite z-score in assay [2] came to 0.315.
For the compound `CCCc1cccc(=O)o1`, the z-score is -0.228 (inactive) in assay [1]; 0.342 (inactive) in assay [3]; -0.831 (inactive) in assay [4]; -0.832 (inactive) in [5]; -1.23 (inactive) in [6]; 0.274 in assay [7]. The figures for the z-score in assay [8], in assay [9] and in assay [10] were 0.685 (inactive), -0.173 (inactive) and 0.173, respectively. In assay [2], this compound returned a composite z-score of 0.042.
`C=C[C@@H](COC(C)=O)NS(=O)(=O)c1ccc(Br)cc1`: the z-score was 0.032 (inactive) in assay [1]; -0.0045 (inactive) in assay [3]; -0.446 (inactive) in [4]; -0.123 (inactive) in assay [5]; 0.0804 (inactive) in [6]; -0.0771 in assay [7]. Moreover, the z-score is -0.34 (inactive) in [8], -0.487 (inactive) in assay [9] and -0.833 in assay [10]. The same compound displayed a composite z-score in assay [2] of -0.0464.
With `CO[C@H]1O[C@H](CO)[C@@H](OC(=O)c2ccc(Br)cc2)[C@@H]2OC(=O)[C@@H](Cc3ccc4ccccc4c3)C/C=C/C[C@H](Cc3ccc4ccccc4c3)C(=O)O[C@@H]12`, the z-score was 0.689 (inactive) in assay [1]; 2.52 (inactive) in assay [3]; -0.503 (inactive) in [4]; -1.15 (inactive) in assay [5]; -2.1 (inactive) in [6]; 1.74 in assay [7]. Moreover, the z-score was 1.76 (inactive) in [8], 0.00292 (inactive) in [9] and -1.77 in assay [10]. This compound also returned a composite z-score in assay [2] of -0.113.
Take `COC(=O)[C@@]1(Cc2ccccc2)[C@H]2c3cc(C(=O)N4CCCC4)[nH]c3C[C@H]2CN1C(=O)c1ccccc1`: the z-score in assay [1] was -0.875 (inactive); in assay [3] it was 4.64 (inactive); in assay [4], 0.805 (inactive); in [5] it was 0.102 (inactive); in assay [6] it was 0.717 (inactive); in assay [7], 0.177. The figures for the z-score in assay [8], in assay [9] and in assay [10] were 0.0123 (inactive), -0.696 (inactive) and -0.713, respectively. Moreover, the composite z-score in assay [2] amounted to 0.269.
For the compound `C=CCOC(=O)[C@@H]1[C@H]2C(=O)O[C@H](c3ccccc3)[C@H](c3ccccc3)N2[C@H](c2ccc(OCCOC(=O)[C@H]3C[C@H]4C(=O)N[C@@H](CCCCNC(C)=O)C(=O)N4[C@H]3c3cccc(OCCO)c3)cc2)[C@@]12C(=O)Nc1ccc(I)cc12`, the z-score in assay [1] is -0.04 (inactive); in assay [3] it was 3.68 (inactive); in assay [4] it was 1.73 (inactive); in assay [5], 0.309 (inactive); in [6], 1.16 (inactive); in [7], -0.479. Besides, the z-score in [8] is 1.62 (inactive); in assay [9], 0.898 (inactive); in assay [10], 1.86. This compound gave a composite z-score in assay [2] of -0.0358.
As for `C=CCOC(=O)[C@@H]1[C@H]2C(=O)O[C@H](c3ccccc3)[C@H](c3ccccc3)N2[C@H](c2ccc(OCCOC(=O)[C@H]3C[C@H]4C(=O)N[C@@H](CCCC[N+](C)(C)C)C(=O)N4[C@H]3c3ccc(O)cc3)cc2)[C@@]12C(=O)Nc1ccc(I)cc12`, the z-score in assay [1] is -0.451 (inactive); in assay [3], 2.42 (inactive); in [4], 1.57 (inactive); in assay [5], 0.511 (inactive); in [6] it was 0.792 (inactive); in assay [7] it was -0.281. Besides, the z-score in assay [8] was 1.4 (inactive); in assay [9], 1.06 (inactive); in assay [10], 1.24. In [2], this compound came in with a composite z-score of 0.113.

The values are drawn from PubChem BioAssay.
